Shown are actives, neighbours in structure and some others; about 4.3% of the full set was active somewhere.
GLP1R inv ag: inverse agonists of human GLP-1 receptor | HEK293 GLP-1R CRE-luciferase, luminescence, 24 h; GLP-1R form is constitutively active | Potency, µM (series often up to 38.3 µM), for the others: at the top dose activity change, negative = inhibition, hits mostly inhibitors | 410,000 compounds, 1.6% hits; note: potency is the fitted concentration of half-maximal effect; % is set by controls: 0 for no effect and ±100 for the full control effect; nearly all actives have a fitted effect of over 55% in size
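HEK293 cells stably co-expressing constitutively active GLP-1R and a cAMP-responsive luciferase reporter were seeded in DMEM with 10% Nu serum, given compounds after 12 h, and incubated 24 h at 37 deg C. Luminescence was then read.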
DRD3 agonist: D3 dopamine receptor (human) agonism | P35462 | D3R DiscoveRx beta-arrestin cells, luminescence, 90 min | max activation, % | 410,000 compounds, 0.58% hits; in the data active = max activation above about 30%; note: 0% is about no effect
Target sequence (P35462 whole entry, looked up): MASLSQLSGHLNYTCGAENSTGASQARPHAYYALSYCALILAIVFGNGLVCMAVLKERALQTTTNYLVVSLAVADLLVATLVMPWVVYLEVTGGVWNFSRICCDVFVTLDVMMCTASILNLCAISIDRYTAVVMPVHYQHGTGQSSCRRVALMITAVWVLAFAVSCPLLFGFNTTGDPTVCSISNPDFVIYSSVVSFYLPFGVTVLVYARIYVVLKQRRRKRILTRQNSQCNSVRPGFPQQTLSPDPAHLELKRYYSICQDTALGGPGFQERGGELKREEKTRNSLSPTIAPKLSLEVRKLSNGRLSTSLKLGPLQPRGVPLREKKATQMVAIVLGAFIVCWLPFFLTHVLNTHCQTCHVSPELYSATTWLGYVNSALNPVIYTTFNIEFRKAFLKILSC
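Agonist mode: compounds and dopamine controls were applied to plated cells for 90 min at 37 degrees C after an overnight attachment at 1500 cells/well. Luminescent read-out followed 30 - 60 minutes at room temperature with DiscoveRx detection reagent.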
GLP-1R agonist: agonists of human GLP-1 receptor; P43220; HEK293 GLP-1R CRE-luciferase, luminescence, 4-6 h; cells express a hypersensitive GLP-1R form; Potency, µM (top dose mostly 45.6 µM), for inactives: at the highest dose activation, hits mostly activators; 380,000 compounds, 0.007% hits; note: potency is the fitted concentration of half-maximal effect; % of control where 0% means no effect
DRD3 antagonist: antagonists of human D3 dopamine receptor. P35462. D3R cells, DiscoveRx beta-arrestin luminescence, antagonist mode; active compounds read low. max response, negative = inhibition, %. 360,000 compounds, 2.5% hits. AID 652054; in the data active = max response below about -50%; inconclusive = no clear call, values can overlap the other calls; note: % is set by controls: 0 for no effect and ±100 for the full control effect
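Cells expressing the human receptor were seeded at 1500 cells/well, incubated overnight at 37 degrees C in 5% CO2, then exposed to library compounds with dopamine controls for 90 minutes at 37 degrees C before luminescent detection.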
Numbers without * were called inactive; ? = inconclusive; · = not tested or not shown. Unless noted, calls come from the whole dose curve; as a rule, active = well fitted curve in the direction sought with a large enough effect; inconclusive = small, poorly fitted or top-dose-only effect, or another doubt; inactive = no such curve, though single readings can be large; an effect the other way counts as inactive or inconclusive.

SMILES	GLP1R inv ag	DRD3 agonist	GLP-1R agonist	DRD3 antagonist
CCOC(=O)N1CCc2c(sc(NCc3cccc(F)c3)c2C(=O)Nc2ccc(OC)cc2OC)C1	-17%	-14	·	·
COCCNc1nc(NCc2ccccc2OC)c2sccc2n1	?	-9	4%	0
CCCCN(CC)CCNC(=O)c1cc2c(-c3ccc(Cl)cc3)nn(C)c2s1	?	-13	14%	-62*
O=C(Nc1ccccc1)c1ccc(CN2CCC(Cc3ccccc3)CC2)cc1	-3%	-13	-8%	-51*
CC(Sc1nccn1C)C(=O)Nc1ccccc1 (centres undefined)	1%	3	1%	-11
C#CCOCCOCCOCCNc1nc(N2CCN(C(=O)CCCCCCCCCCNC(=O)[C@H](CCCCN)n3cc(C)nn3)CC2)nc(N2CCN(C(=O)CCCCCCCCCCNC(=O)[C@H](CCCN=C(N)N)n3cc(C[C@@H](C)CC)nn3)CC2)n1	-26%	-21	1%	?
C=CCCN(C1CCCC1)S(=O)(=O)c1ccccc1Br	?	10	3%	-12
CCCCCCCCNCCS(=O)(=O)NCc1ccccc1	?	-41	12%	-81*
CCC(=O)N1CCc2cc(Br)cc(S(=O)(=O)N3CCCCCC3)c21	?	3	-1%	-64*
CCOc1ccccc1NC(=O)CSc1c(C)cnc2c1c(=O)n(C)c(=O)n2C	5%	1	·	·
COc1ccc(CN(C)CC(=O)Nc2sc3c(c2C#N)CCC3)cc1OC	20%	37*	23%	24
O=C(CS(=O)(=O)c1cccc2nsnc12)NCc1ccccc1	27%	1	2%	·
CCCCNc1c(-c2ccc(OC)c(Sc3ccc(OC)cc3)c2)nc2cnccn12	?	62*	6%	94
Clc1ccc(OCCN2CCOCC2)cc1Cl	-3%	1	0%	-66*
COc1ccc(CC2(CO)CCN(Cc3ccc4c(c3)CCO4)CC2)cc1	?	-28	1%	?
Cc1ccc(CN2CCN(CC(C)C)C(CCO)C2)s1 (centres undefined)	?	-4	3%	8
CC1=NC(=O)C(N=Nc2ccccc2)N1c1ccccc1 (centres undefined)	6%	-3	-6%	-58*
CS(=O)(=O)c1ccc2nc(NC(=O)Nc3cccc(Cl)c3)sc2c1	0%	15	-10%	27
O=C(OCCOc1ccc(Cl)cc1)c1cc(S(=O)(=O)N2CCCCC2)ccc1N1CCOCC1	10µM*	1	17%	2
COC(=O)c1ccc(NC(=O)CSc2cn(CC(=O)N3CCCCCC3)c3ccccc23)cc1	?	-6	·	·
Cc1ccc(Cl)cc1NC(=O)Nc1cccc(OCc2cc(=O)n3ccccc3n2)c1	-3%	-14	·	·
OCC1(Cc2cccc(Cl)c2)CCCN(Cc2ccc(F)c(F)c2)C1 (centres undefined)	10µM*	-7	1%	-13
Cc1nn(-c2ccccc2)c(C)c1/C=N/n1c(-c2ccccc2Br)n[nH]c1=S	66%	-1	7%	-19
CCOc1ccc2oc(C(=O)N3CCN(c4ccccc4OCC)CC3)c(C)c2c1	11µM*	6	1%	14
CS(=O)(=O)c1nc(S(=O)(=O)c2ccc(Cl)cc2)c(N2CCN(CCO)CC2)s1	?	-6	-2%	-13
SMILES	GLP1R inv ag	DRD3 agonist	GLP-1R agonist	DRD3 antagonist
CCN(CC)c1ccc(NC(=O)c2ccc(Br)o2)c(C)c1	0%	2	-1%	-73*
O=C(NCc1ccc(F)cc1)C(Cc1ccccc1)n1cccc1 (centres undefined)	11µM*	0	3%	-15
Oc1ccc(C=NNC(=S)Nc2ccc(F)cc2)c(O)c1	-25%	33*	11%	27
COc1ccc(C(CNC(=O)c2ccc(S(=O)(=O)N(C)C)cc2)N(C)C)cc1 (centres undefined)	2%	0	12%	-10
COc1cccc(NC(=O)c2sc(-n3nc(C)c(Cc4ccccc4Cl)c3C)nc2C)c1	3%	-15	·	·
CCOC(=O)N1CCN(C(=O)c2ccc3c(c2)NC(=O)/C(=C\c2ccc(OC)c(OC)c2)S3)CC1	40%	-1	6%	36
O=C(CCN1CCc2ccccc2CC1)c1ccc2c(c1)OCCO2	0%	-12	-17%	-94*
C=CCC[C@@H](Cc1ccc(F)cc1)C(=O)OC[C@@H](Cc1c[nH]c2ccccc12)NC(=O)[C@H](CC=C)CC(=O)N(CCO)Cc1ccccc1	?	-5	-7%	0
Cc1c(C(=O)NCc2ccccc2C(F)(F)F)sc(=O)n1Cc1cccc(C(F)(F)F)c1	?	-6	-5%	-55*

Screening results: PubChem BioAssay, National Center for Advancing Translational Sciences (NCATS)
